Experimental data as given in PubChem BioAssay AID1445 (SRMLSC, 2008).
“And” between values parts separate entries of the source, which are not always exact repeats. Equal values may be shown once. The campaign covered roughly 220,000 compounds. About 910 (0.41%) were called active.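 Rule for the calls: active = primary inhibition above the hit cutoff, then over 50% inhibition at one or more dose response concentrations (cut at about 23% in these data, passing the limit was not always enough); inconclusive = conflicting primary data, or primary hits not chosen for dose response; inactive = low primary inhibition, or under 50% at every dose.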 Shown is part of a subset that was picked to be rich in actives. Results with a measured potency or affinity are listed apart. Where a structure was tested more than once in an assay, its records may differ in their call.

Biological target: Aminopeptidase N (Plasmodium falciparum (isolate 3D7)) (UniProt O96935)
Test: P. falciparum M1AAP inhibitors, biochemical, fluorogenic H-Leu-NHMec substrate, 1536-well (AID 1445);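 note: plate controls were DMSO full reaction for no effect and no enzyme background for full effect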
Conditions: recombinant M1AAP, H-Leu-NHMec fluorogenic kinetic assay; at 30 µM, stronger effect = higher value unless noted

Aminopeptidase N (Plasmodium falciparum (isolate 3D7)), sequence (O96935 whole entry, looked up): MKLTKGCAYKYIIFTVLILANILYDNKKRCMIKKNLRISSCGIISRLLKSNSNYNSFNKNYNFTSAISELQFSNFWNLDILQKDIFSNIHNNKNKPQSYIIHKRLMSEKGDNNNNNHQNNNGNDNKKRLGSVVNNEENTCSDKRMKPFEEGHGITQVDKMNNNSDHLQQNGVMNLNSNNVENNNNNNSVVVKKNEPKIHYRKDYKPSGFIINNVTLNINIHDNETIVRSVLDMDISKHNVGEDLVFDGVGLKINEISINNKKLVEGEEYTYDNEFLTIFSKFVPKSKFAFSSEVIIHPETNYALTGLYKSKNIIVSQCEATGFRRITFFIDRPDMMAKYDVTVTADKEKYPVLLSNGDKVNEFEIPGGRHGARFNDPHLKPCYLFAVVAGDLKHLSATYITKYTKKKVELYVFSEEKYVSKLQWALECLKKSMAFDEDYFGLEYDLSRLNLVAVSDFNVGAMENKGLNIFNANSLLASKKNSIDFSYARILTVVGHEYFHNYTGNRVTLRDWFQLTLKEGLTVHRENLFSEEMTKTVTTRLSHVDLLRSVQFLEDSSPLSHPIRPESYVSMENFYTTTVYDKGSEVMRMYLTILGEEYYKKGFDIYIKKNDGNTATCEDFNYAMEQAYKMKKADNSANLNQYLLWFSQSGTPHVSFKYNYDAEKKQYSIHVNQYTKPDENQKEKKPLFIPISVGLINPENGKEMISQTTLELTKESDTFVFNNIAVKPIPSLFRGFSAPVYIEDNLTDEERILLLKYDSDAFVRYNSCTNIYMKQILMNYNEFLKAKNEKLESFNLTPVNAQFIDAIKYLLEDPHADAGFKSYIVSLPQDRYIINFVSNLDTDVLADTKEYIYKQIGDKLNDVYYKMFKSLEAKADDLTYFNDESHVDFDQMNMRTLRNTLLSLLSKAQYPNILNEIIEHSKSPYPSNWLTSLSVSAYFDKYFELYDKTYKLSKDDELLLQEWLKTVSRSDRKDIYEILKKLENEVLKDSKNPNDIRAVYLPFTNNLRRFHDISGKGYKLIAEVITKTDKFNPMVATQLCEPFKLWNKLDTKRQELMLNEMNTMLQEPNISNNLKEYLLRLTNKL

| Compound | inhibition |
| --- | --- |
| O=C(NN1C(=O)c2ccccc2NC1c1ccoc1)c1ccc([N+](=O)[O-])cc1 (centres undefined) | 4.32% (inactive) |
| C/C(Cc1ccccc1)=N/NC(=O)CCCC(=O)N/N=C(/C)Cc1ccccc1 | 1.32% (inactive) |
| CCC(C)NC(=O)C1CCN(S(=O)(=O)c2ccc(OC)cc2)CC1 (centres undefined) | 4.22% (inactive) |
| CCOC(=O)N1CCN(S(=O)(=O)c2ccc(C(=O)Nc3sc4c(c3C#N)CCC4)cc2)CC1 | 4.62% (inactive) |
| Cc1ccnc(NC(=O)CCCOc2ccc(Cl)cc2C)c1 | -1.52% (inactive) |
| Cc1ccc(S(=O)(=O)Nc2ccccc2-c2ccccc2NS(=O)(=O)c2ccc(C)cc2)cc1 | 17.1% (inactive) |
| CC1=C(C#N)C(=O)NC(=O)/C1=C\c1ccc(-c2ccc(C)cc2[N+](=O)[O-])o1 | 20.8% (inactive) |
| COC(=O)C(=Nc1ccccc1)/C(C(=O)C(=O)N(C)c1ccccc1)=C(\O)c1ccccc1 | 16.3% (inactive) |
| COc1ccc(C(=O)/C(=C\c2sccc2C)c2nc3ccccc3o2)cc1 | 2.1% (inactive) |
| O=C(Nc1nnc(C2CC2)s1)C1CCCO1 (centres undefined) | -7.06% (inactive) |
| Cc1cccc(N(CC(=O)NC2CCCC2)C(=O)CS(=O)CC(=O)Nc2ccc3c(c2)OCO3)c1 (centres undefined) | 1.66% (inactive) |
| COc1ccc([N+](=O)[O-])cc1NS(=O)(=O)c1ccccc1 | 6.84% (inactive) |
| O=C(Nc1cccc(O)c1)c1ccccc1[N+](=O)[O-] | -3.03% (inactive) |
| COc1ccc(/C=N/NC(=O)CSCC(=O)Nc2ccccc2)cc1 | 0.01% (inactive) |
| O=C(CSc1nc2ccccc2o1)Nc1cc(C(F)(F)F)ccc1N1CCOCC1 | 8.71% (inactive) |
| CN1C(=O)/C(=C/c2ccccc2OCc2ccc(C(=O)O)cc2)NC1=S | 22.6% (inactive) |
| CCN1CCN(Cc2cc(=O)oc3ccc(Cl)cc23)CC1 | 1.72% (inactive) |
| O=C1CCC(=O)N1N1C(=O)C2C3c4ccccc4C(c4ccccc43)C2C1=O (centres undefined) | 0.65% (inactive) |
| Cc1[nH]c2ccccc2c1/C=N/Nc1cccc(C(=O)O)c1 | 11.9% (inactive) |
| COCCCNC(=O)c1ccccc1Sc1ccc(NC(C)=O)nc1 | 2.96% (inactive) |
| Cc1cccc(N2C(=O)CC(N3CCC(c4nc5ccccc5[nH]4)CC3)C2=O)c1 (centres undefined) | 3.73% (inactive) |
| CSc1ccc(Cl)c(C(=O)NC2CCCC2)c1 | 1.66% (inactive) |
| Cn1c(=O)cc(SCC(=O)N2CCCC2)c2ccccc21 | 7.32% (inactive) |
| O=C(NC1CCN(C(=S)NCc2ccco2)CC1)C1CCCCC1 | 6.27% (inactive) |

| Compound | inhibition |
| --- | --- |
| COC(=O)CSc1[nH]c2ccc(F)cc2c1[N+](=O)[O-] | 13% (inactive) |
| COc1ccc(C2CC(=O)C(C=NCCN3CCN(C(=S)Nc4ccccc4)CC3)=C(O)C2)cc1OC (centres undefined) | 12.8% (inactive) |
| CCOC(=O)c1sc2nc3c(SCC(=O)O)cc(C(=O)c4ccccc4O)cn3c(=O)c2c1C | 9.02% (inactive) |
| CCNC(=S)NNC(=O)c1ccncc1 | 0.26% (inactive) |
| CC1CCCCC1NC(=O)CSc1nnnn1-c1ccccc1 (centres undefined) | 2.02% (inactive) |
| Cc1ccc(S(=O)(=O)/N=C2/C=C(Sc3ncn[nH]3)C(=O)c3ccccc32)cc1 | 14.9% (inactive) |
| Cc1ccc(C(=O)N2CCCC(c3ccc(Cl)cc3)=N2)cc1 | -2.39% (inactive) |
| Cn1c(=O)n(-c2cccc(Cl)c2)c(=O)n1C | 4.63% (inactive) |
| CC(C)N(C)C1CCN(C(=O)Nc2ccc(Cl)c(Cl)c2)CC1 | 6.97% (inactive) |
| Cc1ccccc1CSc1nn2c(=O)c(C)nnc2s1 | 1.72% (inactive) |
| Cc1ccsc1C1NC(=O)c2c(sc3c2CCN(C)C3)N1 (centres undefined) | 25.9% (active) |
| S=C(NC1CC1)N1CCN(c2ccc(Cl)cc2)CC1 | -2.34% (inactive) |
| CN(CC(=O)Nc1ccc(F)cc1)C(=O)COc1ccc(C(=O)c2ccccc2)cc1 | 2.01% (inactive) |
| CCOc1ccccc1OCC(=O)Nc1nnc(C)s1 | 0.54% (inactive) |
| Cc1ccc(-c2nc3cc(N)ccc3o2)cc1 | 6.2% (inactive) |
| O=C(NN1C(=O)/C(=C/c2cccs2)SC1=S)c1ccccc1 | 7.49% (inactive) |
| CCOC(=O)NNS(=O)(=O)c1cc(Br)ccc1Br | -1.42% (inactive) |
| C=CCc1c(O)c(CC)cc2c(C)cc(=O)oc12 | 10.9% (inactive) |
| COc1ccc2c(c1)OC13CCCCC1C2C(C(=O)c1ccccc1)C(=O)N3 (centres undefined) | -8.77% (inactive) |
| Cc1[nH]c2ccccc2c1/C=N/NC(=O)CNC(=O)c1cccs1 | 0.9% (inactive) |
| CCOC(=O)C/C(C)=N\Nc1nc(-c2ccccc2)cs1 | 1.35% (inactive) |
| CCOC(=O)c1[nH]cnc1C(=O)Nc1ccccc1 | 19.7% (inactive) |
| O=C1Nc2ccc(Cl)cc2C12Nc1ccccc1-c1nnc(SCc3ccccc3F)nc1O2 (centres undefined) | 19.9% (inactive) |
| CC(=O)c1cccc(NC(=O)N2CCCc3ccccc32)c1 | 7.74% (inactive) |

| Compound | inhibition |
| --- | --- |
| Cc1nc2sc3c(c2c(=O)n1/N=C/c1cccnc1)CCCC3 | 2.58% (inactive) |
| O=C(O)c1ccc(-c2ncc[nH]2)cc1 | 2.64% (inactive) |
| Cc1ccc2c(c1)-c1c(cnn1CC(=O)N(Cc1ccco1)C1CCCCC1)CO2 | 4.81% (inactive) |
| Cn1cc([N+](=O)[O-])c(C(=O)NNC(=O)c2ccc([N+](=O)[O-])cc2)n1 | 1.97% (inactive) |
| COc1ccc(OC)c2sc(NC(=O)c3ccc(S(=O)(=O)N(C)C)cc3)nc12 | 23.5% (active) |
| Cc1nnc(SCC(=O)Nc2cccc(C(F)(F)F)c2)[nH]c1=O | 3.06% (inactive) |
| CCc1cc2c3c(c(=O)oc2cc1O)CCCC3 | 22.5% (inactive) |
| COc1cc(C=C2C(=O)c3ccccc3C2=O)ccc1O | 12.8% (inactive) |
| COc1cc(/C=C2\SC(=S)N(NC(=O)c3cccnc3)C2=O)ccc1O | 19.8% (inactive) |
| CCOc1ccccc1-n1c(COc2ccccc2)nnc1SCC(N)=O | 6.25% (inactive) |
| Cc1nc(COC(=O)c2ccc(CO)cc2)cs1 | 4.37% (inactive) |
| CC1(C)CC(=O)C2=C(C1)Nc1ccccc1NC2c1ccccn1 (centres undefined) | 8.61% (inactive) |
| CCOc1ccc(C(=O)N/N=C/c2ccc(-c3ccc(S(=O)(=O)Nc4ncccn4)cc3)o2)cc1 | 55.9% (active) |
| C=CCn1c(=O)/c(=C/c2ccc(F)cc2)s/c1=C(\C#N)c1nnc2n1CCCCC2 | 20.7% (inactive) |
| COCC(=O)N(Cc1cc2cc(OC)ccc2[nH]c1=O)c1ccccc1 | 7% (inactive) |
| Cc1ccccc1Cn1c(Cc2ccccc2)nc2ccccc21 | -1.18% (inactive) |
| O=C(O)c1ccccc1N/N=C/c1cc(Br)cc(Br)c1O | 17.7% (inactive) |
| COc1cc(/C=C(\C#N)C(N)=O)ccc1OS(=O)(=O)c1ccc(C)cc1 | 12.9% (inactive) |
| COc1ccc(N2CCN(C(=O)CN3CCN(C(c4ccccc4)c4ccccc4)CC3)CC2)cc1 | 3.02% (inactive) |
| CC1CCCC(C)N1NC(=O)c1cccc(S(=O)(=O)N2CCc3ccccc32)c1 (centres undefined) | 1.3% (inactive) |
| Cc1onc(-c2ccccc2Cl)c1C(=O)Nc1cccc(-c2cn3cccnc3n2)c1 | 26.2% (active) |
| C=C(C)C(=O)Nc1cccc(C2=NOC3(C2)C[C@@H](C(N)=O)N(C(=O)c2ccc(Cl)cc2)C3)c1 (some centres undefined) | 4.17% (inactive) |
| Cc1cc(C)c(S(=O)(=O)Nn2cnnc2)c(C)c1 | -1% (inactive) |
| Cc1cc(C)cc(N(C(=O)c2nsc(Cl)c2Cl)C(C(=O)NC2CCCC2)c2ccc(O)cc2)c1 (centres undefined) | -3.07% (inactive) |

| Compound | inhibition |
| --- | --- |
| N#Cc1nc(COc2ccc(-c3ccccc3)cc2)oc1NCCCN1CCOCC1 | -3.18% (inactive) |
| COc1ccc(C(=O)Nc2cc(=O)n(C)c(=O)n2C)cc1 | 4.18% (inactive) |
| COc1ccc(N2CCN(C(=O)CN3C(=O)C4CC=CCC4C3=O)CC2)cc1 (centres undefined) | -0.46% (inactive) |
| COc1cc(/C=N/N2C(=O)CSC2=S)ccc1O | 20.3% (inactive) |
| Cc1nn(-c2ccccc2)c(C)c1NC(=O)Cc1cccs1 | 4.27% (inactive) |
| CCOC(=O)c1c(NC(=O)CSc2nnc(C)c(=O)[nH]2)sc(C)c1C | 6.77% (inactive) |
| CC(C)Oc1ccc2c3c(c(=O)oc2c1)CCC3 | 3.02% (inactive) |
| CC(CN1CCCCC1)OC(=O)C1c2ccccc2Oc2ccccc21 (centres undefined) | 1.62% (inactive) |
| COc1ccc(N2CCN(C(=O)COc3ncnc4ccccc34)CC2)cc1 | 0.28% (inactive) |
| CC1(C)CC(CCC(=O)NC(=S)Nc2ccccc2Cl)C(=O)O1 (centres undefined) | 8.14% (inactive) |
| Cc1c2cc(O)c(=O)cc-2oc2cc(O)c(O)cc12 | 24.7% (active) and 6.57% (inactive) |
| Cc1ccc(N=Nc2c(C)[nH]n(-c3ccccc3)c2=O)c(C)c1 | 3.7% (inactive) |
| CCC(=O)NC(=S)Nc1ccc(N2CCOCC2)cc1 | 4.46% (inactive) |
| O=C(C=C1CCN(c2ncc(C(F)(F)F)cc2Cl)CC1)NNC(=O)Nc1ccc(Cl)cc1 | 1.48% (inactive) |
| CCOc1ccc(NC(=O)c2ccccc2NC(=O)CN(C)CC(=O)Nc2ccc(C)cc2)cc1 | 1.3% (inactive) |
| CCCCCCCCCc1nc2sc3c(c2c(=O)n1NC(=O)c1ccccc1[N+](=O)[O-])CC(C)(C)OC3 | -2.36% (inactive) |
| CC1CCCCC1NC(=O)C(=O)NCC1CCCO1 (centres undefined) | 0.74% (inactive) |
| Brc1ccccc1-c1csnn1 | 2.07% (inactive) |
| O=c1c(=Nc2ccccc2O)c(=O)c2ccccc12 | -8.18% (inactive) |
| CC1C/C(=N/Nc2ccc([N+](=O)[O-])cc2[N+](=O)[O-])CC(C)(C)C1 (centres undefined) | -1.42% (inactive) |
| Cc1ccc2nc(N3C(=O)C(O)=C(C(=O)c4cc5ccccc5o4)C3c3cccs3)sc2c1 (centres undefined) | 10.6% (inactive) |
| Cc1[nH]n(-c2cccc(Cl)c2)c(=O)c1-c1ccccc1 | 13.4% (inactive) |
